The source made the active and inactive calls.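 The calls were made as follows, unless noted: active = visual image review flags a hit and inhibition of aggregation exceeds 20%; inconclusive = visual hit but inhibition at or below 20%; inactive = no hit on visual image review.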

Experiment [1] in a line: inhibitors of TNFa-induced NFkB p65 translocation, primary screen, imaging, HUVEC, MLSMR starter and 10KST1 sets (AID 438;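 active = inhibition above 20% together with a positive visual image hit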;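 also: compound added about 3h40 before a 20 min TNFalpha stimulation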;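 as to inhibition: signal is the nuclear over cytoplasmic p65 intensity ratio per well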). The conditions noted are these: HUVEC TNFa-induced p65 nuclear translocation; cell count: measured here: nuclei count (cytotoxicity indicator), at 2.08 µM; inhibition: at 2 µM, stronger effect = higher value, 0% TNFa-plus-vehicle, 100% no-TNFa wells.
Experiment [2] can be described thus: inhibitors of mutant huntingtin aggregation, primary screen, imaging, exon1htt(103Q)mCFP cells, high-content imaging (AID 483).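 Also: compound exposure lasted 3 days before fixation.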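 As to nuclei count: percent of the per-plate median nuclei count of sample wells.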 To be noted: exon1htt(103Q)mCFP cell line, aggregate imaging, at 2 µM; inhibition of aggregation: stronger effect = higher value; nuclei count: measured here: cell count, toxicity.
Experiment [3] is described as follows: inhibitors of E-selectin induction by TNFa, primary screen, imaging, HUVEC, immunofluorescence, MLSMR starter and 10KST1 sets (AID 487;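 active = visually confirmed hit in the image check and inhibition above 20%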;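 as to inhibition: signal is fraction of cell area covered by stained E-selectin grains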;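 as to nuclei count: 100% = median nuclei count of all wells on the same plate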). To be noted: HUVEC TNFalpha-induced E-selectin immunofluorescence imaging, at 2 µM; inhibition: stronger effect = higher value; nuclei count: measured here: cell number, toxicity.
The target of experiment [4] is Voltage-gated potassium channel subunit beta-2 (Rattus norvegicus) (UniProt P62483). In words: KvBeta enzyme negative modulators, primary screen, biochemical, NADPH fluorescence (AID 622;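 active = fluorescence slope higher than the sample average by over 3 SD, cut at about -0.22 in these data, passing the limit was not always enough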;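 also: slope of raw intensity against log time taken from 70 to 1610 s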). To be noted: recombinant KvBeta, 4-cyanobenzaldehyde reduction, at 10 µM, stronger effect = higher value.
For experiment [5] the target is unchanged. Description: KvBeta positive modulators, primary screen, biochemical, NADPH fluorescence (AID 623;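 active = NADPH fluorescence slope more negative than the mean of all samples by about 3 SD, 99.7% confidence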;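 also: fluorescence intensity change per second fitted from 20 to 320 s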). To be noted: Recombinant KvBeta, NADPH fluorescence decrease slope, 10 min; at 10 µM; stronger effect = lower value.
For experiment [6], the target named is Alpha-2C adrenergic receptor (Homo sapiens) (UniProt P18825). In words: modulators of alpha2C/GIRK thallium flux, primary screen, cell-based, HEK293 alpha2C/GIRK1/2 (AID 624;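 active = fluorescence slope after compound addition differing from the mean of all screened samples at 99.7% confidence, in either direction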;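 also: slope of fluorescence ratio to pre-addition baseline per second over 15 to 24 s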). To be noted: thallium flux BTC fluorescence, at 10 µM, actives lie on both sides.
Experiment [7] can be described thus: inhibitors of Sendai virus-induced IRF3 signaling, primary screen, TLR/RLR signaling modifier project, cell-based, Sendai virus stimulus, luciferase, 10K MLSCN set (AID 602276;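 active = inhibition at or above 50% at 10 µM; inactive = inhibition below 50%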;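 also: firefly luciferase from ISG56 promoter only with Renilla not read in this screen; 0% = Sendai virus plus DMSO and 100% = medium plus DMSO without virus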). The conditions noted are these: HEK293 RL24 IRF3 luciferase reporter, at 10 µM, stronger effect = higher value.
Experiment [8] in a line: inhibitors of poly I:C-induced TLR3 signaling, primary screen, cell-based, poly I:C stimulus, luciferase, 10K MLSCN set (AID 602277;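 active = inhibition of the reporter signal at or above 50%; inactive = inhibition below 50%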). To be noted: HEK293-TLR3 RL24 IRF3 luciferase reporter, at 10 µM, stronger effect = higher value.

Alpha-2C adrenergic receptor (Homo sapiens), sequence (P18825 whole entry, looked up): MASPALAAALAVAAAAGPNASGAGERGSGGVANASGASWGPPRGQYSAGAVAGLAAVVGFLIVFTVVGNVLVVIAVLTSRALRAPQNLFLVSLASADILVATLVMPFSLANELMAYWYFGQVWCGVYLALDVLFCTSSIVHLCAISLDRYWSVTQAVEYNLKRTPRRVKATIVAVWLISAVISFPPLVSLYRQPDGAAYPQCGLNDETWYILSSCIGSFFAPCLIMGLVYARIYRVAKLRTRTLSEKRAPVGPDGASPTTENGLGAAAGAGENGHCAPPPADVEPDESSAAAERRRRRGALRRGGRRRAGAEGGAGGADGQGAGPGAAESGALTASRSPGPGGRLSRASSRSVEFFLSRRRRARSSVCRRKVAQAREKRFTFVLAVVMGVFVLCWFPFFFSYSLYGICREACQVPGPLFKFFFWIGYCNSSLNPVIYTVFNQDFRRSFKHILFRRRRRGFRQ
Voltage-gated potassium channel subunit beta-2 (Rattus norvegicus), sequence (P62483 whole entry, looked up): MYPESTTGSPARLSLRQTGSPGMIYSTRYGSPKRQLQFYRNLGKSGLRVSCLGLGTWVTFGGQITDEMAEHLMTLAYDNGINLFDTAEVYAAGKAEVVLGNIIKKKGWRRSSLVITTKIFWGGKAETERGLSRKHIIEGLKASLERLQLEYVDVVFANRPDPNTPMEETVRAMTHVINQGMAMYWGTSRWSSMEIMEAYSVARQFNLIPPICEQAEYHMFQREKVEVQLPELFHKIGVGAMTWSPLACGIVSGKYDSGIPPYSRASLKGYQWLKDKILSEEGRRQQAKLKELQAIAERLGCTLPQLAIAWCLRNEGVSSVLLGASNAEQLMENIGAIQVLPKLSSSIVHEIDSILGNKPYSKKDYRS

Regarding `O=C(Nc1ccccc1C(F)(F)F)c1cc(S(=O)(=O)N2CCOCC2)ccc1F`, the cell count in experiment [1] came out at 415. Besides, the inhibition in experiment [1] is 2.8% (inactive); in experiment [3], -247% (inactive); in experiment [7], 8.22% (inactive); in experiment [8], 21.8% (inactive). The inhibition of aggregation in experiment [2] is 12.8% (inactive). The results for the nuclei count in experiment [2] and in experiment [3] were 62.3% and 107%, respectively. Besides, the fluorescence slope in experiment [4] was -0.619 (inactive). In experiment [5], the NADPH fluorescence slope is 2.6e-06 (inactive). Also, in experiment [6], the slope was 0.00704 (inactive).
As for `O=c1c[n+]([O-])c2ccccc2n1OCc1c(F)cccc1F`, the cell count in experiment [1] stood at 744. In addition, the inhibition in experiment [1] is -6% (inactive); in experiment [3], -236% (inactive); in experiment [7], 18% (inactive); in experiment [8], 24.8% (inactive). Also, the inhibition of aggregation in experiment [2] is -13.7% (inactive). Besides, the nuclei count in experiment [2] is 87.6%; in experiment [3], 110%. In addition, in experiment [4], the fluorescence slope was -0.425 (inactive). For the same molecule, the NADPH fluorescence slope in experiment [5] is -2.4e-05 (inactive). Besides, in experiment [6], the slope was 0.00594 (inactive).
Turning to `Nc1nc2ccccc2n1C(=O)CCc1ccccc1`, the cell count in experiment [1] amounted to 663. Further, the inhibition in experiment [1] was -1.2% (inactive); in experiment [3], -36.3% (inactive); in experiment [7] it was -24.1% (inactive); in experiment [8], -73.1% (inactive). The inhibition of aggregation in experiment [2] is -11.5% (inactive). In addition, the nuclei count came out at 69% in experiment [2] and 125% in experiment [3]. Besides, in experiment [4], the fluorescence slope is -0.396 (inactive). In addition, the NADPH fluorescence slope in experiment [5] was -3.8e-05 (inactive). Also, the slope in experiment [6] is 0.0047 (inactive).
On to `Cc1oc(-c2cccc(Cl)c2)nc1CN1CCC(C(=O)N2CCN(c3ccccc3F)CC2)CC1`, for which, in experiment [1], the cell count stood at 780. Further, the inhibition in experiment [1] is -0.6% (inactive); in experiment [3] it was -73.6% (inactive); in experiment [7], -0.341% (inactive); in experiment [8] it was -26% (inactive). Besides, the inhibition of aggregation in experiment [2] was -4% (inactive). The figures for the nuclei count in experiment [2] and in experiment [3] were 77.7% and 108%, respectively. Besides, in experiment [4], the fluorescence slope is -0.552 (inactive). Moreover, in experiment [5], the NADPH fluorescence slope is -2.2e-05 (inactive). The slope in experiment [6] is 0.00639 (inactive).
Take `N#CCOc1nc(N2CCOCC2)nc(N2CCOCC2)n1`: the cell count in experiment [1] came to 552. Besides, the inhibition in experiment [1] was -30.6% (inactive); in experiment [3], -10.4% (inactive); in experiment [7], 10.5% (inactive); in experiment [8], 18.6% (inactive). For the same molecule, the inhibition of aggregation in experiment [2] is 3% (inactive). Moreover, the nuclei count in experiment [2] amounted to 76.6%; in experiment [3] it was 100%. In addition, the fluorescence slope in experiment [4] was -0.287 (inactive). For the same molecule, in experiment [5], the NADPH fluorescence slope is -4.5e-05 (inactive). For the same molecule, in experiment [6], the slope was 0.00534 (inactive).
For `O=C(O)C1CC=CCC1C(=O)Nc1cc(Cl)ccc1Cl` (centres undefined), in experiment [1], the cell count is 389. Further, the inhibition in experiment [1] was 4.2% (inactive); in experiment [3] it was 5.3% (inactive); in experiment [7], -11.2% (inactive); in experiment [8] it was 1.01% (inactive). Besides, in experiment [2], the inhibition of aggregation is -1.2% (inactive). Moreover, the figures for the nuclei count in experiment [2] and in experiment [3] were 98.5% and 102%, respectively. The fluorescence slope in experiment [4] was -0.505 (inactive). For the same molecule, the NADPH fluorescence slope in experiment [5] was -2.3e-05 (inactive). In addition, the slope in experiment [6] is 0.00676 (inactive).
For the molecule `Clc1ccc(C2=Nn3c(nnc3-c3n[nH]c4c3CCC4)SC2)cc1Cl`, the cell count in experiment [1] turned out to be 434. In addition, the inhibition in experiment [1] was 3% (inactive); in experiment [3], 19.9% (inactive); in experiment [7], 29.6% (inactive); in experiment [8], 33% (inactive). In experiment [2], the inhibition of aggregation was 1.5% (inactive). The nuclei count is 101% in experiment [2] and 95.9% in experiment [3]. The fluorescence slope in experiment [4] was -0.498 (inactive). The NADPH fluorescence slope in experiment [5] was 1.2e-05 (inactive). In experiment [6], the slope was 0.00652 (inactive).
Consider `COC(=O)c1cc(OC)c(OC)cc1NC(=O)c1ccc(Br)o1`, for which the cell count in experiment [1] is 296. For the same molecule, the inhibition in experiment [1] was -7.2% (inactive); in experiment [3] it was -91.3% (inactive); in experiment [7], 2.63% (inactive); in experiment [8] it was -5.12% (inactive). For the same molecule, in experiment [2], the inhibition of aggregation is -7.5% (inactive). Besides, the nuclei count is 95.4% in experiment [2] and 103% in experiment [3]. In addition, the fluorescence slope in experiment [4] is -0.312 (inactive). For the same molecule, in experiment [5], the NADPH fluorescence slope is -4.6e-05 (inactive). Further, in experiment [6], the slope was 0.00764 (inactive).
As to `CS(=O)(=O)N(Cc1ccccc1)c1ccc(C(=O)N2CCOCC2)cc1`, the cell count in experiment [1] is 297. In addition, the inhibition in experiment [1] is 11.6% (inactive); in experiment [3], 41.9% (inactive); in experiment [7] it was -11.4% (inactive); in experiment [8] it was 0.146% (inactive). Further, the inhibition of aggregation in experiment [2] is 23% (inactive). In addition, the nuclei count in experiment [2] is 91.2%; in experiment [3], 96.9%. For the same molecule, in experiment [4], the fluorescence slope is -0.516 (inactive). In experiment [5], the NADPH fluorescence slope was -1.2e-05 (inactive). In addition, the slope in experiment [6] was 0.00702 (inactive).
Turning to `CC(C)COC(=O)N(C)c1ccc(C(O)(C(F)(F)F)C(F)(F)F)cc1`, the cell count in experiment [1] amounted to 744. Moreover, the inhibition in experiment [1] is -12.4% (inactive); in experiment [3], -56.8% (inactive); in experiment [7], -9.85% (inactive); in experiment [8], -5.85% (inactive). Further, the inhibition of aggregation in experiment [2] was -7.8% (inactive). Moreover, the figures for the nuclei count in experiment [2] and in experiment [3] were 116% and 112%, respectively. Also, the fluorescence slope in experiment [4] was -0.618 (inactive). Moreover, the NADPH fluorescence slope in experiment [5] is -4.8e-06 (inactive). Moreover, in experiment [6], the slope is 0.00749 (inactive).
In the case of `CCOC(=O)N1CCC(N2C(=O)c3ccc(C(=O)NCc4ccco4)cc3C2=O)CC1`, the cell count in experiment [1] was 646. The inhibition in experiment [1] is -6.1% (inactive); in experiment [3], -40.8% (inactive); in experiment [7] it was 7.39% (inactive); in experiment [8], 26.2% (inactive). The inhibition of aggregation in experiment [2] is 0.7% (inactive). In addition, the nuclei count in experiment [2] stood at 96.3%; in experiment [3] it was 126%. For the same molecule, in experiment [4], the fluorescence slope was -0.59 (inactive). The NADPH fluorescence slope in experiment [5] is -2.2e-06 (inactive). Moreover, the slope in experiment [6] is 0.00518 (inactive).
Turning to `Cc1nc2cc(Cl)ccc2n1CCO`, the cell count in experiment [1] amounted to 404. The inhibition was 6.1% (inactive) in experiment [1], 15.4% (inactive) in experiment [3], 17% (inactive) in experiment [7] and 21.6% (inactive) in experiment [8]. Also, in experiment [2], the inhibition of aggregation was -6.3% (inactive). Besides, the nuclei count in experiment [2] is 104%; in experiment [3], 115%. In addition, the fluorescence slope in experiment [4] was -0.565 (inactive). Moreover, the NADPH fluorescence slope in experiment [5] is -1.6e-05 (inactive). The slope in experiment [6] is 0.00492 (inactive).
For the molecule `Cc1ccc(C)c(C(=O)CC2(O)C(=O)N(C)c3ccccc32)c1` (centres undefined), in experiment [1], the cell count was 497. In addition, the inhibition in experiment [1] was 0.7% (inactive); in experiment [3], -7% (inactive); in experiment [7] it was 2.91% (inactive); in experiment [8] it was 33.7% (inactive). Moreover, the inhibition of aggregation in experiment [2] is -18% (inactive). The nuclei count was 106% in experiment [2] and 122% in experiment [3]. The fluorescence slope in experiment [4] is -0.45 (inactive). The NADPH fluorescence slope in experiment [5] is -5.8e-05 (inactive). Besides, the slope in experiment [6] is 0.00346 (inactive).
Turning to `COc1ccc(OC)c(-c2nc3c(C)n[nH]c(=O)c3[nH]2)c1`, in experiment [1], the cell count was 536. For the same molecule, the inhibition in experiment [1] is 10.3% (inactive); in experiment [3], 9.1% (inactive); in experiment [7], 8.37% (inactive); in experiment [8] it was 20.2% (inactive). In addition, the inhibition of aggregation in experiment [2] was 13% (inactive). The figures for the nuclei count in experiment [2] and in experiment [3] were 18.1% and 118%, respectively. For the same molecule, the fluorescence slope in experiment [4] is -0.423 (inactive). For the same molecule, the NADPH fluorescence slope in experiment [5] was -6.2e-05 (inactive). For the same molecule, in experiment [6], the slope is 0.00496 (inactive).
